Source: PubChem BioAssay
Giardia FBPA inh: qHTS Assay for Inhibitors of Fructose-1,6-bisphosphate Aldolase from Giardia Lamblia. 290,000 compounds, 0.71% hits. Potency, µM (highest dose often 59.6 µM), for the others: at the highest dose activity, negative = inhibition, most hits filed as inhibitors. purified Giardia FBPA; further: potency means the concentration at half of the fitted maximal effect; on the % scale 0 is the no-effect control and ±100 the full control effect; nearly all actives have a fitted effect of over 55% in size
Target sequence (A8B2U2 whole entry, looked up): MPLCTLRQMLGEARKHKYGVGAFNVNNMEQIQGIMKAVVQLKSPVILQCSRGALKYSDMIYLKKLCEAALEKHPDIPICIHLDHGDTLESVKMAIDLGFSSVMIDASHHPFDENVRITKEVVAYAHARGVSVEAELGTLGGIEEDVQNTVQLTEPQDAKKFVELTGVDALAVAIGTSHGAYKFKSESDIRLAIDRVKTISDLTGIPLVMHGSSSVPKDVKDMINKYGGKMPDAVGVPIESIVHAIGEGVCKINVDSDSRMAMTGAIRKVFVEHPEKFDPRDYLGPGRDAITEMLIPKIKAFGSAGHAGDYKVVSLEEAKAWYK
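Giardia FBPA (40 nM reagent) was preincubated 10 min at RT with compound (up to 57.5 uM final), then substrate plus GAPDH/TPI/NAD/arsenate coupling system with diaphorase/resazurin was added; resorufin fluorescence (525/598 nm) was read after 20 min.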
Pf growth 48h: Primary qHTS for delayed death inhibitors of the malarial parasite plastid, 48 hour incubation; 310,000 compounds, 5.9% hits; AID 504832, 2011; Potency, µM (series often up to 28.7 µM), for the others: at the top dose activity change, negative = inhibition, most hits filed as inhibitors; P. falciparum luciferase growth in erythrocytes, 48 h; further: potency means the concentration at half of the fitted maximal effect; on the % scale 0 is the no-effect control and ±100 the full control effect
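Luminescence readout; reporter = integrated firefly luciferase in P. falciparum. RBC culture at 2% hematocrit, 0.1% parasitemia final, 37 C/5% CO2; decreased signal taken as growth inhibition.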
NS1 function inh: qHTS Assay for Inhibitors of Influenza NS1 Protein Function. Potency, µM (titrated, usually from 46.1 µM), without a hit: at the highest dose activity, positive = more growth. 270,000 compounds, 0.4% hits. AID 2326, 2010; calls by dose curve; further: potency means the concentration at half of the fitted maximal effect; actives are rising curves; nearly all actives have a fitted effect of over 50% in size
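In this qHTS, NS1 from influenza A is expressed in budding yeast, where it slows growth. Cells are switched from glucose to 2% galactose medium (pH 6.0, -URA), treated with compound, and growth recovery is read at OD600.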
Pf growth 96h: Primary qHTS for delayed death inhibitors of the malarial parasite plastid, 96 hour incubation; 320,000 compounds, 6.9% hits; Potency, µM (highest dose often 28.7 µM), for the others: at the top dose activity change, negative = inhibition, actives largely listed as inhibitors; P. falciparum luciferase reporter growth, 96 h; further: potency means the concentration at half of the fitted maximal effect; on the % scale 0 is the no-effect control and ±100 the full control effect
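Luminescence readout: decreased luciferase signal marks inhibited growth of reporter-expressing P. falciparum in infected red cells (2% hematocrit, 0.05% parasitemia final), exposed to compound two generations (96 h, 37 C, 5% CO2).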
Shiga toxin inh: A qHTS for Small Molecule Inhibitors of Shiga Toxin. Vero cells, Shiga toxin protein synthesis inhibition reporter. inhibition, % at 38.7 µM. 290,000 compounds, 9.2% hits. AID 2315, 2010; in the data active means inhibition mostly above about 28%, no sharp cut-off; inactive means mostly below about 43%; further: 0% is about no effect
CHX counter: Cycloheximide Counterscreen for Small Molecule Inhibitors of Shiga Toxin; cell reporter, cycloheximide protein synthesis inhibition counterscreen; AID 2314, 2010; 300,000 compounds, 12% hits; max response, %; in the data active means max response mostly above about 13%, no sharp cut-off; inactive means mostly below about 14%; further: read at 38.3 µM for the half of the compounds with a filed dose; 0% is about no effect
The depositor's hits bear a star; [ ] = remark or other dose. This is a sample that favours compounds with a hit; in the whole collection about 21% have one here. Unless noted, the call rests on the fitted dose curve; in most records, active means well fitted curve in the direction sought with a large enough effect; inconclusive means small, poorly fitted or top-dose-only effect, or another doubt; inactive means no such curve, though single readings can be large; an effect the other way counts as inactive or inconclusive.

Results for O=C(N/N=C/c1cn(-c2cccs2)nc1-c1ccccc1)c1ccccc1Br ?
Giardia FBPA inh: -4%; Pf growth 48h: 11%; NS1 function inh: 17%; Pf growth 96h: inconclusive; Shiga toxin inh: 55; CHX counter: 25*

Results for Cc1cc(NCCCn2ccnc2)n2nc(-c3ccc(Cl)cc3)cc2n1 ?
Giardia FBPA inh: -4%; Pf growth 48h: 2.6µM*; NS1 function inh: 2%; Pf growth 96h: 20%; Shiga toxin inh: 57; CHX counter: 20*

Results for CC(C)c1ccc(OCC(=O)NC(C)c2ccccc2)cc1 (configuration not stated) ?
Giardia FBPA inh: 7%; Pf growth 48h: 20%; NS1 function inh: -9%; Pf growth 96h: 13µM*; Shiga toxin inh: -1; CHX counter: 10

How did Cc1ccc(-c2nc(C#N)c(NCc3ccco3)o2)cc1 do in these assays?
Giardia FBPA inh: 0%; Pf growth 48h: 84%; NS1 function inh: -1%; Pf growth 96h: 12µM*; Shiga toxin inh: 89*; CHX counter: 54*

How did COC(=O)c1c(NC(=O)CSc2nccn2C)sc(C)c1C do in these assays?
Pf growth 48h: inconclusive; Pf growth 96h: -10%

How did CCOc1ccc(-c2cnc3n2CCC3)cc1 do in these assays?
Giardia FBPA inh: -18%; NS1 function inh: 6%; Pf growth 96h: 15µM*; Shiga toxin inh: -6; CHX counter: 1

What do the screens show for `CCOc1ccccc1N(C)C(=O)c1cn(C)c(=O)c2ccccc12`?
Giardia FBPA inh: 12%; NS1 function inh: 2%; Pf growth 96h: -11%; Shiga toxin inh: -3; CHX counter: -2

What do the screens show for `COc1ccc(-n2nnnc2SCC(=O)Nc2cccc(O)c2)cc1`?
Giardia FBPA inh: 2%; Pf growth 48h: 42%; NS1 function inh: 15%; Pf growth 96h: inconclusive; CHX counter: 0

What do the screens show for `Oc1cc2c(cc1CN1CCN(c3ncccn3)CC1)OCO2`?
Pf growth 48h: 2%; NS1 function inh: -10%; Pf growth 96h: 10%; Shiga toxin inh: -11; CHX counter: 1

What do the screens show for `CCOC(=O)C1CCCN(C(=O)c2ccc(Cn3c(=S)[nH]c4cc(C(=O)OC)ccc4c3=O)cc2)C1` (configuration not stated)?
Giardia FBPA inh: -7%; Pf growth 48h: inconclusive; Pf growth 96h: 12µM*; Shiga toxin inh: 43; CHX counter: 14

How did COc1ccccc1C(=O)C1CCCN(C(=O)CSc2ccccn2)C1 (configuration not stated) do in these assays?
Giardia FBPA inh: 0%; Pf growth 48h: 6%; NS1 function inh: -4%; Pf growth 96h: 10µM*; Shiga toxin inh: 4; CHX counter: -1

What do the screens show for `COCCn1c(SCCCc2ccccc2)nc2c1c(=O)[nH]c(=O)n2C`?
Giardia FBPA inh: 5%; Pf growth 48h: inconclusive; NS1 function inh: -57%; Pf growth 96h: -7%; Shiga toxin inh: -9; CHX counter: -4

Results for Cc1nn(-c2cc(N3CCOCC3)ccc2[N+](=O)[O-])c(=O)c2ccccc12 ?
Giardia FBPA inh: 0%; NS1 function inh: -1%; Pf growth 96h: 14%; Shiga toxin inh: -18; CHX counter: -4

How did COc1cc(NC(=O)Nc2cccc3cccnc23)cc(OC)c1OC do in these assays?
Giardia FBPA inh: 3%; Pf growth 48h: inconclusive; NS1 function inh: -35%; Pf growth 96h: -21%; Shiga toxin inh: 26; CHX counter: 16*

Results for CC(C)(C)c1ccc(OCc2ccc(C(=O)NCc3cccnc3)o2)cc1 ?
Giardia FBPA inh: -11%; Pf growth 48h: 18%; NS1 function inh: -12%; Pf growth 96h: 4%; Shiga toxin inh: 176*; CHX counter: 45*

Results for Cc1nccn1-c1c2c(c(C#N)c3nc4ccccc4n13)CCC2 ?
Giardia FBPA inh: -23%; Pf growth 48h: -17%; NS1 function inh: -6%; Pf growth 96h: 19%; Shiga toxin inh: -10; CHX counter: 2

Results for CCOc1ccc(NC(=O)c2ccc(NC(=O)COC(=O)Cc3ccc(OC)cc3)cc2)cc1 ?
Giardia FBPA inh: 5%; Pf growth 48h: 9%; NS1 function inh: 9%; Pf growth 96h: 42%; Shiga toxin inh: 60*; CHX counter: 18

Results for CCOC(=O)C(C)n1cnc2c(nnn2Cc2ccc(C)cc2)c1=O (configuration not stated) ?
Giardia FBPA inh: 5%; Pf growth 48h: -7%; NS1 function inh: 4%; Pf growth 96h: 5%; Shiga toxin inh: -16; CHX counter: 8

How did CN1CCN(c2ccc(NC(=O)COc3ccccc3[N+](=O)[O-])cc2)CC1 do in these assays?
Giardia FBPA inh: 4%; Pf growth 48h: 5%; NS1 function inh: 2%; Pf growth 96h: 0%; Shiga toxin inh: 22; CHX counter: 7

What do the screens show for `COc1ccc2[nH]c(=O)c(CN(Cc3nnnn3Cc3ccco3)C3CCCCC3)cc2c1`?
Giardia FBPA inh: inconclusive; Pf growth 48h: inconclusive; NS1 function inh: inconclusive; Pf growth 96h: 5.2µM*; Shiga toxin inh: -1; CHX counter: 7

What do the screens show for `O=C(O)CCC(=O)OC[C@@H](NC(=O)C(Cl)Cl)C(O)c1ccc([N+](=O)[O-])cc1` (some centres not stated)?
Giardia FBPA inh: 3%

How did CC(=O)NC(Cc1c[nH]c2ccccc12)C(=O)N1CCN(S(=O)(=O)c2ccccc2)CC1 (configuration not stated) do in these assays?
Pf growth 48h: -26%; Pf growth 96h: -24%

How did Cc1c(N2C(=O)/C(=C/c3ccccc3)SC2=S)c(=O)n(-c2ccccc2)n1C do in these assays?
Giardia FBPA inh: 6%; Pf growth 48h: 47%; NS1 function inh: 4%; Pf growth 96h: 86%; Shiga toxin inh: -12; CHX counter: -4

How did C=CCN(CC=C)S(=O)(=O)c1ccc(NC(=S)NC(=O)c2ccco2)cc1 do in these assays?
Giardia FBPA inh: -29%; Pf growth 48h: inconclusive; NS1 function inh: 10%; Shiga toxin inh: 34; CHX counter: 5

Results for O=S(=O)(c1ccc(OCc2ccc(Br)cc2)cc1)N1CCOCC1 ?
Pf growth 48h: -26%; Pf growth 96h: 6.6µM*

How did CCC(C)n1c(=O)c(C(=O)Nc2ccccc2S(N)(=O)=O)c(O)c2ccccc21 (configuration not stated) do in these assays?
Giardia FBPA inh: -7%; Pf growth 48h: 2%; NS1 function inh: 2%; Pf growth 96h: 9.3µM*; Shiga toxin inh: 8; CHX counter: 1

What do the screens show for `COc1cccc(-c2c(-c3cc(OC)cc(OC)c3)n(C)c3ccc(-c4ccc5[nH]ccc5c4)cc23)c1`?
Pf growth 48h: 5.9µM*; Pf growth 96h: inconclusive

Results for O=c1[nH]c(C(Cl)Cl)nc2sc3c(c12)CCN(Cc1ccccc1)C3 ?
Giardia FBPA inh: 10%; Pf growth 48h: -29%; NS1 function inh: 27%; Pf growth 96h: inconclusive; Shiga toxin inh: 3; CHX counter: -2

How did CCCn1c(Oc2ccccc2)nc2c1c(=O)n(C)c(=O)n2C do in these assays?
Giardia FBPA inh: 6%; Pf growth 48h: 4%; NS1 function inh: 2%; Pf growth 96h: inconclusive; Shiga toxin inh: -8; CHX counter: -2

How did C[C@@]12Cc3cnc(-c4ccccc4)nc3C[C@@H]1CC[C@@H]1[C@H]3CC[C@@](C)(O)[C@]3(C)CC[C@@H]12 do in these assays?
NS1 function inh: -5%
